In PubChem BioAssay (Tox21):
Several values for one entry are separate records, joined by “and”; a condition that tells them apart may be missing. Equal entries are not always repeated. Activity calls are given as the source filed them. A call without a number means that no potency is given here. The call rests on the fitted dose curve; in most records, active means well fitted curve in the direction sought with a large enough effect in the repeat runs; inconclusive means weak or mixed curves; inactive means flat fitted curve, though single readings scatter.

Assay: qHTS assay to test for compound auto fluorescence at 535 nm (green) in HEK293 cells (AID 720680); further: potency means the concentration at half of the fitted maximal effect
Conditions: green autofluorescence 485/535 nm; series mostly up to 91.3 µM
Tags describe the fitted curve by direction and shape or compound fluorescence and quenching.

Structure (SMILES)	Potency
CCCCOCCOC(=O)c1ccccc1C(=O)OCCOCCCC	inactive
O=C(O)CP(=O)(O)O	inactive
O=C(Nc1ccccc1SSc1ccccc1NC(=O)c1ccccc1)c1ccccc1	inactive
NC12CC3CC(CC(C3)C1)C2	inactive
Cc1cccc(O)c1C	inactive
[Cl][In]([Cl])[Cl]	inactive
BrC1CCC(Br)C(Br)CCC(Br)C(Br)CCC1Br (stereo not given)	inactive
Nc1nc(=S)c2[nH]cnc2[nH]1	inactive
CC(C)CCOCc1ccccc1	inactive
Cc1ccc(-c2cc(C(F)(F)F)nn2-c2ccc(S(N)(=O)=O)cc2)cc1	inactive
CN(C)c1ccc(C(=C2C=CC(=[N+](C)C)C=C2)c2ccccc2)cc1	inactive
CCCCC/C=C/CC1CC(=O)OC1=O (stereo not given)	inactive
C=CC(=O)OCCCCCCOC(=O)C=C	inactive
Cc1occc(=O)c1OC(=O)C(C)C	inactive
Nc1ccc(O)cc1	inactive
O=C1OC2(c3ccc(O)cc3Oc3cc(O)ccc32)c2ccccc21	3.16 µM [fluorescent] (active) and 2.82 µM [fluorescent] (active) and 3.98 µM [fluorescent] (active)
CCC(C)(Oc1ccc(C2(c3ccc(OC(C)(CC)C(=O)O)cc3)CCCCC2)cc1)C(=O)O (stereo not given)	inactive

Structure (SMILES)	Potency
O=Cc1ccc(Cl)cc1	inactive
CC(=O)OCC1=C(C(=O)O)N2C(=O)[C@@H](NC(=O)Cc3cccs3)[C@H]2SC1	inactive
O=Nc1ccc(Nc2ccccc2)cc1	inactive
CC1=C(C=O)C(C)(C)CC=C1	inactive
CC[C@H]1CN2CCc3cc(OC)c(OC)cc3[C@@H]2C[C@@H]1C[C@H]1NCCc2cc(OC)c(OC)cc21	inactive
CC(C)(C)c1cc(C(C)(C)C)c(O)c(C(C)(C)C)c1	inactive
Nc1cc(S(=O)(=O)O)cc2cc(S(=O)(=O)O)cc(O)c12	inactive
CC(C)(C)c1ccccc1	inactive
O=C(O)CCc1ccccc1	inactive
CCC[C@H](N[C@@H](C)C(=O)N1[C@H](C(=O)O)C[C@@H]2CCCC[C@@H]21)C(=O)OCC	inactive
CN(C)c1ccc2nc3ccc(=[N+](C)C)cc-3sc2c1	inactive
CCCCC(CC)COC(=O)CC(C(=O)OCC(CC)CCCC)S(=O)(=O)O (stereo not given)	inactive
Nc1nc2ccccc2[nH]1	inactive
Cc1ccc(S(=O)(=O)Oc2ccc(N=Nc3ccc(-c4ccc(N=Nc5c(O)ccc6cc(S(=O)(=O)O)cc(S(=O)(=O)O)c56)c(C)c4)cc3C)cc2)cc1	inactive
CC[C@@H](N)CO	inactive
Cc1cc(C(C)(C)C)c(O)c(C(C)(C)C)c1	inactive
CCN(CC)C(=O)Nc1ccc(OCC(O)CNC(C)(C)C)c(C(C)=O)c1 (stereo not given)	inactive

Assay: qHTS assay to test for compound auto fluorescence at 460 nm (blue) in HEK293 cell free culture (AID 720681)
Conditions: cell-free medium, autofluorescence 405/460 nm (blue); series mostly up to 91.3 µM
Outline: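 Test compounds were pinned into cell-free culture medium (DMEM with 10% FBS) and fluorescence was read directly at Ex/Em 405/460 nm. Signals were expressed as fluorescence equivalents of triamterene, with DMSO vehicle as control.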

Structure (SMILES)	Potency
CCCCOCCOC(=O)c1ccccc1C(=O)OCCOCCCC	inactive
O=C(O)CP(=O)(O)O	inactive
O=C(Nc1ccccc1SSc1ccccc1NC(=O)c1ccccc1)c1ccccc1	inactive
CC(N)=O	inactive
NC12CC3CC(CC(C3)C1)C2	inactive
Cc1cccc(O)c1C	inactive
[Cl][In]([Cl])[Cl]	inactive
BrC1CCC(Br)C(Br)CCC(Br)C(Br)CCC1Br (stereo not given)	inactive
Nc1nc(=S)c2[nH]cnc2[nH]1	inactive
O=C(Oc1ccccc1)c1ccccc1O	inactive
CC(C)CCOCc1ccccc1	inactive
Cc1ccc(-c2cc(C(F)(F)F)nn2-c2ccc(S(N)(=O)=O)cc2)cc1	inactive
CN(C)c1ccc(C(=C2C=CC(=[N+](C)C)C=C2)c2ccccc2)cc1	inactive
CCCCC/C=C/CC1CC(=O)OC1=O (stereo not given)	inactive
C=CC(=O)OCCCCCCOC(=O)C=C	inactive
Cc1occc(=O)c1OC(=O)C(C)C	inactive
Nc1ccc(O)cc1	inactive
O=C1OC2(c3ccc(O)cc3Oc3cc(O)ccc32)c2ccccc21	inactive

Structure (SMILES)	Potency
CCC(C)(Oc1ccc(C2(c3ccc(OC(C)(CC)C(=O)O)cc3)CCCCC2)cc1)C(=O)O (stereo not given)	inactive
O=Cc1ccc(Cl)cc1	inactive
Cc1ccnc2c1NC(=O)c1cccnc1N2C1CC1	inactive
CC(=O)OCC1=C(C(=O)O)N2C(=O)[C@@H](NC(=O)Cc3cccs3)[C@H]2SC1	inactive
O=Nc1ccc(Nc2ccccc2)cc1	inactive
CC1=C(C=O)C(C)(C)CC=C1	inactive
CC[C@H]1CN2CCc3cc(OC)c(OC)cc3[C@@H]2C[C@@H]1C[C@H]1NCCc2cc(OC)c(OC)cc21	inactive
CC(C)(C)c1cc(C(C)(C)C)c(O)c(C(C)(C)C)c1	inactive
CC(C)(C)c1ccccc1	inactive
O=C(O)CCc1ccccc1	inactive
CCC[C@H](N[C@@H](C)C(=O)N1[C@H](C(=O)O)C[C@@H]2CCCC[C@@H]21)C(=O)OCC	inactive
CN(C)c1ccc2nc3ccc(=[N+](C)C)cc-3sc2c1	inactive
CCCCC(CC)COC(=O)CC(C(=O)OCC(CC)CCCC)S(=O)(=O)O (stereo not given)	inactive
Nc1nc2ccccc2[nH]1	inactive
Cc1ccc(S(=O)(=O)Oc2ccc(N=Nc3ccc(-c4ccc(N=Nc5c(O)ccc6cc(S(=O)(=O)O)cc(S(=O)(=O)O)c56)c(C)c4)cc3C)cc2)cc1	inactive
CC[C@@H](N)CO	inactive
Cc1cc(C(C)(C)C)c(O)c(C(C)(C)C)c1	inactive
CCN(CC)C(=O)Nc1ccc(OCC(O)CNC(C)(C)C)c(C(C)=O)c1 (stereo not given)	inactive
